Experimental data as given in the supplement of paper PMC7380943.

How the values were obtained:
[1] = system: CLZ3 (HCA2 human fibroblast dual HR-NHEJ reporter); test: NHEJ repair efficiency (GFP+ cells) relative to control (log10 fold); higher = more non-homologous end joining; conditions: 5 µM; doxycycline 0.5 ug/mL
[2] = system: CLZ3 (HCA2 human fibroblast dual HR-NHEJ reporter); test: HR repair efficiency (tdTomato+ cells) relative to control (log10 fold); higher = more homologous recombination; conditions: 5 µM; doxycycline 0.5 ug/mL
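Throughout, for HR repair efficiency (tdTomato+ cells) relative to control: compound given one day before doxycycline, which switches on I-SceI endonuclease expression to create double-strand breaks within the integrated reporter.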
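Throughout, for NHEJ repair efficiency (GFP+ cells) relative to control: compound given one day ahead of doxycycline, which switches on I-SceI endonuclease to cut the chromosomally integrated reporter and create DSBs.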

Structure (SMILES)	NHEJ repair efficiency (log10) [1]	HR repair efficiency (log10) [2]
CCN1C[C@]2(COC)CC[C@H](O)[C@]34C1[C@H]([C@H](OC)[C@H]23)[C@@]1(O)C[C@H](OC)[C@H]2C[C@@H]4[C@@H]1[C@H]2O [Neoline]	-0.0435	-0.186
CCN1C[C@]2(COC)CC[C@H](OC)[C@]34C1[C@H]([C@H](OC)[C@H]23)[C@@]1(O)C[C@H](OC)[C@H]2C[C@@H]4[C@@H]1[C@H]2O [Chasmanine]	0.0232	-0.00256
COC[C@@]12CC[C@H](OC)[C@]34C([C@H]([C@H](OC)[C@H]13)[C@]1(O)[C@H]3[C@@H](OC(=O)c5ccccc5)[C@](O)(C[C@H]34)[C@@H](OC)[C@@H]1O)N(C)C2 [Benzoylhypaconine]	-0.013	0.00783
CC(C)=CCC[C@@](C)(O)[C@H]1CC[C@]2(C)[C@@H]1[C@H](O)C[C@@H]1[C@@]3(C)CC[C@H](O[C@@H]4O[C@H](CO)[C@@H](O)[C@H](O)[C@H]4O)C(C)(C)[C@@H]3CC[C@]12C [R-Ginsenoside Rh2]	-0.0662	-0.111
C/C1=C\C2C(CCC3(CO3)C(O)C3C(O)C(C)CC3(O)C1=O)C2(C)C (stereo not given) [6,17-Epoxylathyrol]	-0.129	0.0115
